# PP5 inh: PP5 phosphatase inhibitors, primary screen, biochemical, fluorescence; Serine/threonine-protein phosphatase 5 (Homo sapiens), P53041; purified PP5c, OMFP substrate fluorescence; inhibition, % at 6.7 µM; hit rate 0.18% among 320,000;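 active means inhibition above the campaign's mean inhibition across all tested compounds plus 3 SD, cut at about 9.5% in these data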;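 further: 0% = DMSO only and 100% = 100 µM cantharidin control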
# PP1 counter: PP1-alpha phosphatase inhibitors, primary screen, counter-screen for PP5 inhibitor project, biochemical, fluorescence, OMFP substrate, single point; hit rate 0.9% among 320,000; AID 2235, 2010; purified PP1alpha; inhibition, % at 6.7 µM; Serine/threonine-protein phosphatase PP1-alpha catalytic subunit (Homo sapiens), P62136;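 active means inhibition above the mean inhibition of all tested compounds plus 3 SD, computed separately for each screening campaign, cut at about 15% in these data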
# Beta cell apopt: inhibitors of cytokine-induced beta cell apoptosis, primary screen, luminescence; INS-1E cytokine-induced death, ATP luminescence, 48 h; percent of positive-control rescue, neutral wells zero; protection from apoptosis, % (no concentration beside the values); hit rate 0.8% among 300,000; AID 435005, 2010;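 active means Every replicate reaches about 75%, or at least half do and their mean reaches it too, limit read from the data; inconclusive means At least half of replicates reach the limit but their mean does not; inactive means Under half of replicates reach the limit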;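 further: 0% = cytokine-treated negative control wells and 100% = positive control rescue; higher means more ATP so stronger rescue from cytokine killing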
# Calb FLC: C. albicans growth inhibition with fluconazole, primary screen, CaCi-2 strain, Alamar Blue fluorescence; C. albicans CaCi-2 (fluconazole-resistant clinical isolate) + fluconazole, 48 h; growth inhibition, % (concentration not given with the values); AID 1979, 2009; hit rate 0.57% among 300,000;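 active means growth inhibition above about 58% in most replicates, limit read from the data, passing the limit was not always enough; inconclusive means exactly half the replicates above a set limit; inactive means most replicates below a set limit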;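 further: all wells also contain fluconazole at 8 µg/ml as a sub-toxic cotreatment; 0% = median of DMSO wells and 100% = median of geldanamycin control wells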
# CSC inhib: cancer stem cell viability inhibitors, primary screen, luminescence; cancer stem cell-like cells viability; inhibition, % at 7.5 µM; hit rate 1.1% among 300,000; AID 2717, 2010; in the data active means inhibition above about 75%; inconclusive means no clear call, values can overlap the other calls; tested in HMLE shEcad cells
# Mdm2 MdmX PPI: inhibitors of human Mdm2-MdmX association, primary screen, cell-based, luminescence, split luciferase, SaOS-2, uHTS | inhibition, % at 8 µM | AID 485346, 2010 | hit rate 3% among 330,000 | SaOS-2 split-luciferase Mdm2/MdmX complementation | Protein Mdm4 (Homo sapiens) + E3 ubiquitin-protein ligase Mdm2 (Homo sapiens), …;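 active means inhibition of at least 50% at 8 µM in the primary screen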
# Target sequence (O15151 whole entry, looked up): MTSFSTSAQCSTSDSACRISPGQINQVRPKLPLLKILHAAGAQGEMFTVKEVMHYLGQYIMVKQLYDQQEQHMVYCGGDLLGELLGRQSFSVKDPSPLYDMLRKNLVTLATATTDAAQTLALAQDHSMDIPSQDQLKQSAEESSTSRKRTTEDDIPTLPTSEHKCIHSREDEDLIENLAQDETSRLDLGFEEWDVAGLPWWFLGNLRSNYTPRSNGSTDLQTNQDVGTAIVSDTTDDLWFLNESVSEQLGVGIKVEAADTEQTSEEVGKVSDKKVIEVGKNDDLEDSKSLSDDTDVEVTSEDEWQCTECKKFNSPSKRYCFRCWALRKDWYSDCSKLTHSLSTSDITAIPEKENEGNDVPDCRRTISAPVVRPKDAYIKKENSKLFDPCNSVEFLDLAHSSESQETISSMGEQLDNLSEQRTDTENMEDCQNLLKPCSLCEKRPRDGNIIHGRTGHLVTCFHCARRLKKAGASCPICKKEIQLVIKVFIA
# Target sequence (Q00987 whole entry, looked up): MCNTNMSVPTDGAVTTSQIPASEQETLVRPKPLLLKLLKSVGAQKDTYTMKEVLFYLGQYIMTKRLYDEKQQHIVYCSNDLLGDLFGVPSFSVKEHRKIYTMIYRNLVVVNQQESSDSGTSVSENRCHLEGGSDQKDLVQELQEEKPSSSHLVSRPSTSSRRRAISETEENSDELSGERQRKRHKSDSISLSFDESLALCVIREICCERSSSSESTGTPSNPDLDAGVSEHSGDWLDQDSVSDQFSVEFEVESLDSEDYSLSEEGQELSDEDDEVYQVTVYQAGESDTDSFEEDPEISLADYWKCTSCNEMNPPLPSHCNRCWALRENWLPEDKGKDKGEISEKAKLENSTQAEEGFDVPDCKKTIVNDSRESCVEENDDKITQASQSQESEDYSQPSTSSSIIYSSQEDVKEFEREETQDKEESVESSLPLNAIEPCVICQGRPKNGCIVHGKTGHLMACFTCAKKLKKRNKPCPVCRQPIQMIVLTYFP
# Mdm2 MdmX conf: Mdm2-MdmX complex disruptors, retested hits, confirmation, luminescence, single concentration | shares compounds with Mdm2 MdmX PPI | Mdm2-MdmX binding, luminescent assay | inhibition, % at 8 µM | hit rate 55% among 10,000 | AID 489028, 2010; in the data active means inhibition above about 40%
# FLuc counter: full-length luciferase signal inhibition, confirmation, counter-screen for Mdm2/MdmX interaction inhibitor project, cell-based, single concentration, SaOS-2 | shares compounds with Mdm2 MdmX PPI | inhibition, % at 8 µM | hit rate 77% among 6,200 | SaOS-2 full-length luciferase counterscreen, luminescence;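 active means mean inhibition at 8 µM reaching about 37%, which flags the compound as non-specific, limit read from the data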;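 further: p53-null SaOS-2 cells with luciferase driven by a doxycycline-inducible promoter; compound on cells about two nights before reading with doxycycline added after day one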
# Active calls of the source: *; u = inconclusive; x = not tested or not shown. An excerpt weighted towards active compounds, which were near 4.9% of everything screened.
SMILES,PP5 inh,PP1 counter,Beta cell apopt,Calb FLC,CSC inhib,Mdm2 MdmX PPI,Mdm2 MdmX conf,FLuc counter
CCOc1ccc(OCCC(=O)OCC(=O)N2CCN(c3ccc(OC)cc3)CC2)cc1,0,-4,-4,-3,-4,6,x,x
Cc1cc(C)c2oc(C(=O)N3CCN(Cc4ccccc4)CC3)cc(=O)c2c1,2,1,-2,6,-13,-2,x,x
CCn1c2ccccc2c2cc(NC(=O)N3CCOCC3)ccc21,3,0,1,3,-15,-5,x,x
CCOc1cc(CNCCCN2CCOCC2)cc(Br)c1OCC(=O)Nc1cccc(C(F)(F)F)c1,0,12,69,63,14,98*,71*,45*
O=C(Oc1c(-c2ccccc2)c(=O)n2c3c(cccc13)CC2)c1ccc(Cl)cc1,-1,-3,0,-2,16,46,x,x
CCCCCCc1cc2cc(S(=O)(=O)c3ccc(F)cc3)c(=O)oc2cc1O,3,1,3,-3,30,57*,51*,85*
N/C(=N\OC(=O)c1ccc2ccccc2c1)c1ccccn1,2,1,-1,18,3,70*,49*,111*
OC(CNCC1CCCO1)Cn1c2ccc(Cl)cc2c2cc(Cl)ccc21 (stereo not drawn),4,11,x,69,111*,96*,44*,20
O=C(NCC1CCCO1)c1ccc2c(=O)n(Cc3ccc(Cl)cc3)c(=S)[nH]c2c1 (stereo not drawn),1,8,2,-1,-8,56*,31,x
COc1nc(N)c(C#N)c(-c2ccc(N(C)CCC#N)cc2)c1C#N,1,-2,10,5,23,73*,47*,82*
COC(=O)c1cc(=O)n(Cc2ccco2)c(=Nc2ccc(F)cc2)s1,4,-1,-14,4,62,58*,30,x
c1ccc(Cc2nnc(N3CCCCC3)c3ccccc23)cc1,4,1,5,11,-12,33,x,x
OC[C@H]1O[C@@H](n2cnc3c(NC4CCCC4)ncnc32)[C@H](O)[C@@H]1O,3,-4,-6,-9,-12,14,x,x
CCCOc1ccccc1C1CC(=O)Nc2cc3c(cc21)OCCO3 (stereo not drawn),6,-3,26,-1,31,52*,49*,61*
C[C@H]1CN([C@@H](C)CO)C(=O)Cc2cc(NS(=O)(=O)c3cccs3)ccc2O[C@H]1CN(C)S(=O)(=O)c1cn(C)cn1,x,x,0,x,8,7,x,x
COC(=O)c1cn[nH]c1NC(=S)Nc1ccc(Cl)c(Cl)c1,0,-2,11,28,-5,56*,-20,x
CCNC(=O)CSc1nc2ccccc2c(=O)n1-c1cccc(OC)c1,-1,-4,-3,26,2,-7,x,x
Cc1cc(=O)oc2c(C)c(OC(C)C(=O)Nc3ccc(N4CCC(C)CC4)cc3)ccc12 (stereo not drawn),-1,1,13,-6,14,8,x,x
CC(C)CN(C(=O)COC(=O)/C=C/c1ccc(Cl)c(Cl)c1)c1c(N)n(Cc2ccccc2)c(=O)[nH]c1=O,x,x,x,x,x,92*,18,x
Cc1csc(NC(=O)COc2ccc3c(C)cc(=O)oc3c2)n1,-1,0,-5,17,-4,67*,10,x
CN(/N=C/c1cccnc1)c1cnc2ccccc2n1,1,-1,7,51,3,-130,x,x
CCOc1ccc(C(=O)NC(=S)Nc2ncccc2C)cc1[N+](=O)[O-],0,-1,2,-9,-8,78*,8,x
CSc1ccc(-c2nc3cnccn3c2Nc2ccc3c(c2)OCO3)cc1,3,12,2,-1,16,55*,11,x
COc1ccc2c(=O)c(-c3nc(C)cs3)coc2c1,0,1,19,-1,21,-79,x,x
COc1cc2nc(N(CCCN(C)C)C(=O)c3ccc(S(=O)(=O)N4CCc5ccccc54)cc3)sc2cc1OC,-2,6,x,-7,-11,32,x,x
SMILES,PP5 inh,PP1 counter,Beta cell apopt,Calb FLC,CSC inhib,Mdm2 MdmX PPI,Mdm2 MdmX conf,FLuc counter
CCOc1ccc(-c2csc(Cn3c(CN4CCN(C)CC4)nc4ccccc4c3=O)n2)cc1,-1,4,-14,-5,3,37,x,x
COc1ccc(F)cc1C(=O)C1CCCN(Cc2c[nH]c3ccccc23)C1 (stereo not drawn),5,-2,-3,u,7,53*,27,x
O=C(Nc1ccccc1C(=O)NC(Cc1ccccc1)C(=O)NC1CCCCCC1)c1ccccc1 (stereo not drawn),0,-3,16,-1,-5,62*,-1,x
COc1cc(/C=C2\SC(=O)N(CCNC(=O)c3sc4cc(F)ccc4c3Cl)C2=O)cc(OC)c1OC,1,-5,8,1,33,54*,-10,x
Cc1ccc(NC(=O)CSc2nc3ccc(Nc4nc(N5CCOCC5)nc(N5CCOCC5)n4)cc3s2)cc1,x,x,41,-12,56,95*,41*,26
COc1ccc(C(C(=O)NC2CCCC2)N(C(=O)c2snc(-c3ccc(F)cc3)c2N)c2ccc(F)cc2)cc1 (stereo not drawn),1,-3,11,4,14,57*,9,x
COc1ccc(Cl)cc1NC(=O)c1cc(-c2ccccc2O)n[nH]1,1,1,18,6,18,9,x,x
CCCCCC(=O)N[C@@H](c1ccccc1)[C@@H](O)C(=O)O[C@H]1C[C@@]2(O)[C@@H](OC(=O)c3ccccc3)C3[C@](C)(C(=O)[C@H](OC(C)=O)C(=C1C)C2(C)C)[C@@H](O)C[C@H]1OC[C@@]31OC(C)=O (stereo partly drawn),4,5,15,1,56,72*,74*,43*
Cc1nc2ccc(C(=O)N/N=C/c3cc([N+](=O)[O-])ccc3O)cc2[nH]1,0,12,2,1,x,0,x,x
COc1cc(-c2nc(C(=O)NC3CCCCC3)cc3c2[nH]c2ccccc23)cc(OC)c1OC,5,-7,x,2,-1,48,x,x
CC(=O)c1c(C)[nH]c(C(=O)N2CCc3ccccc32)c1C,2,0,-6,x,x,37,x,x
CN1CCN(c2nc(-c3ccc(C(C)(C)C)cc3)nc3ccccc23)CC1,5,8,6,13,38,50*,48*,173*

# Screening data as filed in PubChem.
